Laboratory results reported in PubChem BioAssay (NCATS).
Results filed as inconclusive are left out. Unmarked numbers belong to inactive results. Active and inactive are the calls of the source. Calls come from the whole dose curve; as a rule, active = well fitted curve in the direction sought with a large enough effect; inconclusive = small, poorly fitted or top-dose-only effect, or another doubt; inactive = no such curve, though single readings can be large; an effect the other way counts as inactive or inconclusive.

Key:
[1] = BET inhibitor-based combinations targeting novel dependencies in MECOM-rearranged (r) AML: SET-2 cell line (AID 2202231); settings: SET-2 AML cells viability, CellTiter-Glo luminescence, 48 h; viability: active compounds read low, concentration not given here; note: nearly all actives have a fitted effect of over 35% in size;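 for viability: plate controls were DMSO treated cells for no effect and wells without cells for full effect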
How it was run: (§1)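 AML cell lines seeded at 500 cells/well, treated with 11-point dose curves for 48 h. Viability by CellTiter-Glo luminescence, normalised to DMSO and empty wells; activity expressed as AUC and per-cell-line Z-transformed AUC.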

[2] = BET inhibitor-based combinations targeting novel dependencies in MECOM-rearranged (r) AML: MV-4-11 cell line (AID 2202233); settings: MV-4-11 AML viability, CellTiter-Glo luminescence, 48 h; series mostly up to 46 µM; note: nearly all actives have a fitted effect of over 45% in size;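 for viability, % of control: plate controls were DMSO for no effect and blank wells for full effect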
How it was run: (§2)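 Cells at 500/well were exposed for 48 hr to MIPE v5.0 drugs as 11-point dose curves. Viability was read by CellTiter-Glo luminescence and normalized to DMSO and empty-well controls. Activity was expressed as AUC and per-cell-line Z-AUC.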

[3] = BET inhibitor-based combinations targeting novel dependencies in MECOM-rearranged (r) AML: HNT-34 cell line (AID 2202234); settings: HNT-34 AML viability, CellTiter-Glo luminescence, 48 h; series mostly up to 46 µM; note: nearly all actives have a fitted effect of over 35% in size;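 for viability (% of control): plate controls were vehicle wells for no effect and cell-free wells for full effect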
How it was run: as §2

[4] = BET inhibitor-based combinations targeting novel dependencies in MECOM-rearranged (r) AML: UCSD-AML1 cell line (AID 2202235); settings: UCSD-AML1 AML cells viability, CellTiter-Glo, 48 h; series mostly up to 46 µM; note: nearly all actives have a fitted effect of over 40% in size;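 for viability (% of control): plate controls were DMSO vehicle wells for no effect and blank wells for full effect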
How it was run: as §2

[5] = BET inhibitor-based combinations targeting novel dependencies in MECOM-rearranged (r) AML: AML-191 cell line (AID 2202236; note: nearly all actives have a fitted effect of over 35% in size;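 for viability (% of control): plate controls were vehicle wells for no effect and wells without cells for full effect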); settings: AML-191 viability, CellTiter-Glo luminescence, 48 h; series mostly up to 46 µM
How it was run: as §1

[6] = BET inhibitor-based combinations targeting novel dependencies in MECOM-rearranged (r) AML: OCI-AML3 cell line (AID 2202232); settings: CellTiter-Glo luminescence, 48 h; Potency: OCI-AML3 viability; series mostly up to 46 µM; note: nearly all actives have a fitted effect of over 35% in size
How it was run: as §1

[7] = BET inhibitor-based combinations targeting novel dependencies in MECOM-rearranged (r) AML: AML-194 cell line (AID 2202237; note: nearly all actives have a fitted effect of over 40% in size;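 for viability (% of control): plate controls were vehicle wells for no effect and wells without cells for full effect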); settings: AML-194 (MECOM-r AML) viability, CellTiter-Glo, 48 h; series mostly up to 46 µM
How it was run: as §1
Potency is the fitted concentration of half-maximal effect.

With CN1CCCN(C(=O)c2cccc(-c3ccc(/C=C4/C(=O)Nc5ccc(Cl)cc54)o3)c2)CC1 the Potency [1] was 20.9 µM (active), the Potency [2] was 0.662 µM (active) and the Potency [3] was 2.63 µM (active). For the same compound, the Potency [4] was 1.32 µM (active) and the Potency [5] was 2.95 µM (active).

In the case of COCCNc1cc(NC(=O)N2CCCc3cc(CN4CCN(C)CC4=O)c(C=O)nc32)ncc1C#N, the viability [1] is reported as 114%, the viability, % of control [2] is reported as 97.1% [at 8.46 µM] and the viability (% of control) [3] is reported as 102% [at 8.46 µM]. The viability (% of control) [4] was 96.8% [at 8.46 µM] and the viability (% of control) [5] was 96.5% [at 8.46 µM].

For c1ccc2c(-c3cnn4cc(-c5ccc(OCCN6CCOCC6)cc5)cnc34)ccnc2c1, the Potency [1] was 12.9 µM (active), the Potency [2] was 4.56 µM (active) and the Potency [3] was 8.11 µM (active).

For C=C1/C(=C\C=C2/CCC[C@]3(C)[C@@H]([C@H](C)CCCC(C)(C)O)CC[C@@H]23)C[C@@H](O)C[C@@H]1O, the viability [1] was 99.5%, the Potency [6] was 20.9 µM (active) and the Potency [7] was 23.5 µM (active).

For Cn1cc(-c2nc(N[C@@H]3CCCC[C@@H]3N)c(F)c3c2C(=O)NC3)cn1, the viability [1] was 112%, the Potency [2] was 0.148 µM (active) and the Potency [3] was 2.35 µM (active).

For CC(C)(C(=O)NCC(F)(F)C(F)(F)F)C(=O)N[C@@H]1C(=O)Nc2ccccc2-c2ccccc21, the viability [1] was 105%, the Potency [2] was “inactive” and the Potency [3] was “inactive”. The Potency [4] was “inactive”, the Potency [5] was “inactive” and the Potency [7] was “inactive”.

For CCOC(=O)[C@H](CCc1ccccc1)N[C@H]1CCc2ccccc2N(CC(=O)O)C1=O, the viability [1] was 115%, the Potency [2] was 7.42 µM (active) and the Potency [3] was “inactive”. For the same compound, the Potency [4] was “inactive”, the Potency [5] was “inactive” and the Potency [7] was “inactive”.

With COC[C@@H](c1ccc(C(F)(F)F)cc1)N1CCN(C2(C)CCN(C(=O)c3c(C)ncnc3C)CC2)C[C@@H]1C the viability [1] was 111%, the Potency [4] was “inactive” and the Potency [5] was “inactive”. For the same compound, the Potency [7] was “inactive”.

With CC(=O)C1CCC2C3CCC4=CC(=O)CCC4(C)C3CCC12C (stereo not drawn) the Potency [1] was 18.6 µM (active) and the Potency [4] was “inactive”.

With [2H]C([2H])([2H])C(O)([C@@H](C)/C=C/[C@@H](C)[C@H]1CC[C@H]2/C(=C/C=C3C[C@@H](O)C[C@H](O)C3)CCC[C@]12C)C([2H])([2H])[2H] the viability [1] was 79.5% and the Potency [5] was 14.8 µM (active).

For O=C(Cc1ccccc1)Nc1nnc(CCSCCc2nnc(NC(=O)Cc3ccccc3)s2)s1, the Potency [1] was 9.34 µM (active), the Potency [3] was “inactive” and the Potency [7] was “inactive”.

With CC(C)c1cnn2c(NCc3ccccc3)cc(NCCCCCCN)nc12 the Potency [6] was 23.5 µM (active) and the Potency [2] was 18.6 µM (active).

With O=C(O)CCCCN(CCc1ccccc1OCc1ccc(CCc2ccccc2)cc1)Cc1ccc(C(=O)O)cc1 the viability [1] was 108%, the Potency [3] was 2.09 µM (active) and the Potency [5] was “inactive”. For the same compound, the Potency [7] was “inactive”.

For COC(=O)N(CC(=O)O)Cc1cccc(OCc2nc(-c3ccc(Cl)cc3)oc2C)c1, the viability [1] was 89%, the Potency [4] was “inactive” and the Potency [5] was “inactive”. The Potency [7] was “inactive”.

With COc1ccc(S(=O)(=O)NCc2ccc(C(=O)NCCc3ccc(Cl)cn3)cc2)cc1 the viability [1] was 98%, the Potency [4] was “inactive” and the Potency [5] was “inactive”. For the same compound, the Potency [7] was “inactive”.

For CC(C)NCCCn1c(Sc2cc(Cl)cc(Cl)c2)nc2c(N)ncnc21, the Potency [6] was 10.5 µM (active) and the Potency [2] was 14.8 µM (active).

With NC(=O)c1cc(F)cc2c1C(=O)N(C1CCN(C3CCC(F)(F)CC3)CC1)C2 the viability [1] was 106%, the Potency [4] was “inactive” and the Potency [5] was “inactive”. For the same compound, the Potency [7] was “inactive”.

With CO[C@H]1/C=C/O[C@@]2(C)Oc3c(C)c(O)c4c(O)c(c(/C=N/N5CCN(C)CC5)c(O)c4c3C2=O)NC(=O)/C(C)=C\C=C\[C@H](C)[C@H](O)[C@@H](C)[C@@H](O)[C@@H](C)[C@H](OC(C)=O)[C@@H]1C the viability [1] was 90.8%, the Potency [4] was “inactive” and the Potency [5] was “inactive”. For the same compound, the Potency [7] was “inactive”.

In the case of Nc1nc(OC(c2ccc(-c3cccc(F)c3)cc2)C(F)(F)F)cc(-c2ccc(C[C@H](N)C(=O)O)cc2)n1 (stereo partly drawn), the viability [1] is reported as 120%, the Potency [4] is reported as “inactive” and the Potency [5] is reported as “inactive”. For the same compound, the Potency [7] was “inactive”.

For CCc1ccc2nc(Nc3cc(Cc4ccccc4)nc(NC4CCC(O)CC4)n3)sc2c1 (stereo not drawn), the Potency [6] was 18.6 µM (active) and the Potency [2] was 18.6 µM (active).

With CONC(=O)Nc1ccc(-c2sc3c(c2CN(C)Cc2ccccc2)c(=O)n(-c2ccccc2)c(=O)n3Cc2c(F)cccc2F)cc1 the viability [1] was 104%, the Potency [4] was “inactive” and the Potency [5] was “inactive”.

With O=S(=O)(c1cccc2cnccc12)N1CCCNCC1 the viability [1] was 101%, the Potency [3] was “inactive” and the Potency [5] was “inactive”. The Potency [7] was “inactive”.

With O=c1cc(-c2cccc3c2Sc2ccccc2S3)oc(N2CCOCC2)c1 the Potency [6] was 13.2 µM (active).

With COc1ccc2nc(S(=O)Cc3ncc(C)c(OC)c3C)[nH]c2c1 (stereo not drawn) the viability [1] was 95.9%, the Potency [4] was “inactive” and the Potency [7] was “inactive”.
